Compound activity as filed in PubChem.
In the library only some 2.1% were active in any assay of this set; here they are far more common.
Mito fusion act: inhibitors of mitochondrial division or activators of mitochondrial fusion. S. cerevisiae fusion-defective mutant growth rescue, CellTiterGlo 48 h. Potency, µM (titrated, usually from 46.1 µM), inactives show at the highest dose growth rescue (activation), usual class: activators. 320,000 compounds, 0.23% hits. AID 485298; also: potency is read from the fitted curve at half-maximal effect; % of control where 0% means no effect; nearly all actives have a fitted effect of over 45% in size
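S. cerevisiae fusion-defective temperature-sensitive mutants (e.g. fzo1-1, mgm1-5) grown 48 h at 37C in YPEG (ethanol/glycerol non-fermentable) medium with 23 nl compound per well; growth rescue read as CellTiterGlo luminescence.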
Giardia killer: kills Giardia lamblia; Giardia lamblia trophozoite viability; activity change, % at 7.66 µM, hits read low; 340,000 compounds, 0.15% hits; AID 540267; in the data active = activity change below about -80%; inconclusive = between about -30% and that limit;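 also: parasites exposed to compound for two days anaerobically before the ATP read; % is scaled to controls: 0 for no effect and ±100 for the full control effect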
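Trophozoite viability was measured as ATP-dependent luminescence, read 15-30 min after reagent addition. Before that, parasites at 100 cells/well were exposed to compounds for 48 h, anaerobically, at 37 deg C.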
ClpP mod: qHTS Assay for Activators of ClpP. ATP-dependent Clp protease proteolytic subunit (Bacillus subtilis (strain 168)), P80244. purified B. subtilis ClpP, FRET peptide cleavage, 20 min. Potency, µM (highest dose often 57.5 µM), for the others: at the top dose activity change, negative = active. 340,000 compounds, 1.9% hits. AID 651965, 2013; active = well fitted falling curve with a large enough effect; inconclusive = small, poorly fitted or top-dose-only effect; inactive = no such curve, though single readings can be large or run the other way; also: potency is read from the fitted curve at half-maximal effect; the source files actives as falling curves though it sought activators and does not explain the sign; nearly all actives have a fitted effect of over 65% in size
Target sequence (P80244 whole entry, looked up): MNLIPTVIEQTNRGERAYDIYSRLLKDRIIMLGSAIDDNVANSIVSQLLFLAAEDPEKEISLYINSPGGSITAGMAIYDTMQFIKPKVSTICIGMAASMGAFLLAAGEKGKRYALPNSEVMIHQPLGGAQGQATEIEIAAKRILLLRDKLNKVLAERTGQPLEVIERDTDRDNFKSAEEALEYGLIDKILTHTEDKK
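Purified B. subtilis ClpP, 10 microg/mL final in Tris/HCl pH8 with KCl, BSA, glycerol and Tween-20, cleaved an Abz/nitrotyrosine-quenched decapeptide. Fluorescence (ex 320, em 430) was read at 0 and 20 min at room temperature. Delta was normalized to 5.8 microM ADEP and DMSO/no-enzyme controls.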
uPA generation: inhibitors of cell surface uPA generation. cell surface uPA generation assay, qHTS. Potency, µM (titrated, usually from 38.3 µM), for the others: at the top dose activity change, negative = inhibition, usual class: inhibitors. 330,000 compounds, 0.31% hits; active = well fitted inhibition curve with a large enough effect; inconclusive = small, poorly fitted or top-dose-only effect; inactive = no such curve, though single readings can be large or run the other way; tested in mouse RAW 264.7 cells; also: potency is read from the fitted curve at half-maximal effect; % is scaled to controls: 0 for no effect and ±100 for the full control effect; nearly all actives have a fitted effect of over 55% in size
B2AR arrestin: agonists driving beta-arrestin recruitment to human beta2-adrenergic receptor. P07550. beta-arrestin recruitment to beta2AR, cell-based reporter. Potency, µM (doses to about 46.1 µM), without a hit: top-dose activation, hits mostly activators. 330,000 compounds, 0.02% hits. AID 492947;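 also: potency is read from the fitted curve at half-maximal effect; 0% = DMSO controls and full agonism = EC100 isoproterenol or metaproterenol; nearly all actives have a fitted effect of over 65% in size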
Target sequence (P07550 whole entry, looked up): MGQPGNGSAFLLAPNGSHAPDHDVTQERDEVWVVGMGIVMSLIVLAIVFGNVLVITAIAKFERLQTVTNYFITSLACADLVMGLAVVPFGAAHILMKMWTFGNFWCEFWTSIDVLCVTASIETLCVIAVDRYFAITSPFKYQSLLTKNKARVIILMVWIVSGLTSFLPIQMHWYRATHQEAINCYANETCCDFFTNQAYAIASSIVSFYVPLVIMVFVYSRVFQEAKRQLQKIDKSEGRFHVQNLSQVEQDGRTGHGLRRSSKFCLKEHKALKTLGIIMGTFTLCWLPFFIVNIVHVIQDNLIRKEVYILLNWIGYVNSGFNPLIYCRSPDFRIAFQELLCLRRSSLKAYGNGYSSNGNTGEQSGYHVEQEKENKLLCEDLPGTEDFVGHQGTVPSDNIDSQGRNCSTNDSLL
p53 reactivation: mutant p53 re-activation in reporter cells | H1299 p53-A138V BP100-luciferase reporter, luminescence, 24 h | Potency, µM (top dose mostly 92.2 µM), inactives show at the highest dose activity change, positive = activation, hits mostly activators | 320,000 compounds, 0.063% hits; also: potency is read from the fitted curve at half-maximal effect; % of control where 0% means no effect; nearly all actives have a fitted effect of over 45% in size
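H1299 (p53-null), stable ts p53-A138V + BP100-Luc; 1000 cells/well, Opti-MEM/10% FBS; cpd 4 pt, 1:5; 24 h, 37 deg C, 5% CO2; detection reagent 10 min RT; luminescence.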
An asterisk follows results filed as active; ? = inconclusive; . = no result given. Unless noted, calls follow the shape of the dose curve; as a rule, active = well fitted curve in the direction sought with a large enough effect; inconclusive = small, poorly fitted or top-dose-only effect, or another doubt; inactive = no such curve, though single readings can be large; an effect the other way counts as inactive or inconclusive.

SMILES | Mito fusion act | Giardia killer | ClpP mod | uPA generation | B2AR arrestin | p53 reactivation
COc1ccc(C(=O)NC2CCCCCC2)cc1S(=O)(=O)N1CCOCC1 | 0% | 5 | 25µM* | -29% | 0% | -3%
Cc1ccc(-n2nnnc2CNC(=O)c2ccc([N+](=O)[O-])o2)cc1C | 9% | ? | 1% | ? | 0% | -15%
CCOC(=O)COc1ccc2c(c1)C(=O)CC1(CCN(C(C)=O)CC1)O2 | -1% | -3 | 28µM* | . | -1% | 3%
CCCC(=O)Nc1ccc2nn(-c3ccc(CC)cc3)nc2c1 | . | . | 4% | . | . | .
CC(=O)Nc1ccc(-c2cc(-c3ccc(NC(C)=O)cc3)nc(-c3ccc(NC(C)=O)cc3)n2)cc1 | -2% | -11 | 5.6µM* | -7% | -1% | -7%
CC(=O)Nc1ccc(S(=O)(=O)Oc2ccc(C(=S)N3CCCCC3)cc2)cc1 | 10% | -1 | 4µM* | -1% | -1% | 4%
CC(=O)c1cc2c(cc1N(C(=O)c1ccco1)C(C(=O)NC1CCCC1)c1ccccc1F)OCO2 (configuration not stated) | 1% | 5 | 0% | . | 0% | -3%
Cc1ccccc1-c1nc(-c2ccccn2)no1 | -3% | ? | . | ? | 0% | -9%
C[C@H]1CC[C@H]2C(=O)N3[C@H](c4cccc(N5CCCC5=O)c4)[C@@H](C)CC[C@H]3C(=O)N2[C@@H]1c1cccc(N2CCCC2=O)c1 | -1% | . | . | . | -1% | -6%
CC(=O)Nc1cccc(NC(=O)CSc2cn(CC(=O)N3CCCCCC3)c3ccccc23)c1 | . | . | -3% | . | . | .
COc1ccc(C(=O)Nc2ccc3[nH]ccc3c2)cc1 | . | -89* | 1% | -11% | . | .
CN(C)c1ccc(CNC(=O)c2ccccc2NC(=O)c2nsc3ccccc23)cc1 | . | . | 0% | . | . | .
O=C(O)C(=O)/C(=C\c1cccc2ccccc12)c1ccc2ccccc2n1 | 4% | -8 | 16µM* | -12% | 0% | 4%
Cc1ccc(-c2cn3ccc(C)cc3n2)cc1 | . | . | 0% | . | . | .
COc1ccc(-c2cc(C(=O)OC3CCOC3=O)c3ccccc3n2)cc1 (configuration not stated) | 0% | -15 | 25µM* | -6% | 0% | 7%
CCc1ccc(NC(=O)N2CCN(Cc3nc4ccc(C)cc4o3)CC2)cc1 | . | . | 0% | . | . | .
C=CCn1c(-c2ccc(OC)cc2)nc2nc3ccccc3nc21 | 11% | 3 | 25µM* | 2% | 0% | 9%
COc1ccc2oc(=O)c(-c3csc(Nc4cccc(O)c4)n3)cc2c1 | 16µM* | 19 | 0% | -1% | 0% | 21%
COc1cccc(CN(C(=O)c2oc3ccccc3c2C)C2CCS(=O)(=O)C2)c1 (configuration not stated) | . | . | -1% | . | . | .
CCOC(=O)C1C(C#N)=C(N)OC(C)=C1c1ccncc1 (configuration not stated) | -1% | 11 | 32µM* | -1% | 0% | 2%
N#C/C(=N\Nc1c(Cl)cccc1Cl)C(=O)NN | 3% | -17 | 16µM* | -4% | 0% | 23%
Cc1ccccc1-n1nc(CO)c(C(=O)NCc2cccs2)n1 | . | . | -2% | . | . | .
COc1ccc(SCC(CC(C)C)N2CCN(CCc3ccccc3)CCC2=O)cc1 (configuration not stated) | . | -2 | . | . | . | .
Cc1ccc2c(c1)cc1c(=O)n(CC(=O)NCc3ccco3)nc(C)n12 | . | . | -22% | . | . | .
CCCCNC(=O)c1cccc2c(=O)c(C)c(-c3ccccc3)oc12 | 8% | -16 | 28µM* | -10% | 0% | -4%
SMILES | Mito fusion act | Giardia killer | ClpP mod | uPA generation | B2AR arrestin | p53 reactivation
CCOC(=O)CN1C(=O)C(=O)N(Cc2c(Cl)cccc2Cl)C1=O | -12% | -9 | . | 3% | 0% | 1%
CCOc1cc(C(=O)N2CC(=O)Nc3ccc(C)cc3C2c2ccccc2)cc(OCC)c1OCC (configuration not stated) | . | . | 0% | . | . | .
O=C(COC(=O)CCCN1C(=O)c2cccc3cccc(c23)C1=O)Nc1cccc(Br)c1 | 16% | -17 | ? | 8% | -1% | -2%
CCC(=O)NCCNc1nc2cc(C)c(C)cc2cc1C#N | -1% | -25 | 13µM* | -4% | 0% | -5%
CCn1cc2nc(SCC(=O)Nc3ccccc3C(F)(F)F)n(Cc3ccc(C)cc3)c(=O)c2n1 | . | . | -4% | . | . | .
Cc1ccccc1N(CC(=O)N/N=C/c1ccccc1Cl)C(=O)c1ccccc1 | 0% | -18 | 0% | 3% | 1% | -3%
CC1=C(c2ccc(C)cc2)S(=O)(=O)N(Cc2ccc(C(=O)Nc3ccccc3C)cc2)C1=O | . | . | -3% | . | . | .
Cc1ccc(S(=O)(=O)c2nnn3c2nc(NCc2ccc(F)cc2)c2sccc23)cc1 | . | . | -11% | . | . | .
Cc1cc2nc(-c3ccc(SCC(=O)Nc4ccc(S(=O)(=O)NC5CC5)cc4)nc3)[nH]c2cc1C | 0% | ? | 8.9µM* | -6% | 2% | 2.8µM*
Cc1cc(Sc2nnc(N)s2)c2ccccc2n1 | -5% | 23 | 1% | 3.2µM* | -1% | -14%
COC(=O)c1cc2c([nH]c1=O)CC(c1ccccc1)CC2=O (configuration not stated) | . | . | 4% | . | . | .
CCCCCC(=O)Nc1ccc(S(=O)(=O)Nc2nccnc2OC)cc1 | 0% | 12 | 25µM* | -1% | 0% | -5%
Cc1cccc(Oc2nc3ccccn3c(=O)c2/C=C(\C#N)c2nc3ccccc3s2)c1C | . | . | 4% | . | . | .
CCN(CC)CCN(Cc1cc2cc3c(cc2[nH]c1=O)OCCO3)C(=O)NC1CCCCC1 | 0% | 3 | 25µM* | 0% | 0% | 29%
CC(C)Oc1ccccc1-c1nc(SCC(=O)c2ccc(F)cc2)n[nH]1 | . | . | -3% | . | . | .
CCC1(C)CC(=O)N(c2ccc(F)c(Cl)c2)C(=O)C1 | 18% | 5 | 1% | 0% | -1% | -4%
CCOC(=O)c1sc(Nc2nc3c(OC)cccc3s2)cc1C | 6% | -5 | 25µM* | -2% | -1% | ?
c1ccc2sc(Nc3nc4cc5c(cc4s3)OCO5)nc2c1 | 14µM* | -3 | ? | -4% | 0% | ?
COC(=O)c1ccc(COc2ccc3c4c(c(=O)oc3c2)CCC4)o1 | 3% | 28 | 3.2µM* | 1% | 0% | 15%
CCOc1ccc(NC(=O)CN2CCN(Cc3ccccc3)S2(=O)=O)cc1 | . | . | -3% | . | . | .
CCc1ccc(OCCn2c(CCNC(=O)C3CCCCC3)nc3ccccc32)cc1 | . | 8 | -1% | . | . | .
CN(CC(=O)Nc1cccc(F)c1)C(=O)CCCN1C(=O)c2cccc3cccc(c23)C1=O | 7% | 6 | 14µM* | -5% | 0% | -5%
CC1CCN(c2ccc(-c3cccs3)nn2)CC1 | -19% | -94* | -14% | 0.89µM* | 0% | -13%
CN(C(=O)CSC1=Nc2ccccc2C2=NC(c3ccccc3)C(=O)N12)C1CCCCC1 (configuration not stated) | 0% | 0 | 25µM* | -5% | -1% | 6%
O=C1Nc2ccccc2-c2nnnn2C1N1CCCCC1 (configuration not stated) | . | . | -1% | . | . | .
